The term AC50 denotes the concentration giving half of the maximal activity seen.

Consider 60 molecules from PubChem BioAssay AID1851 (National Center for Advancing Translational Sciences (NCATS), 2009).

SMILES strings stand for the structures. About 5,700 (36%) of roughly 16,000 compounds were called active. Not shown: some 24% with an inconclusive outcome. The list shows a part of the results. A number with no mark means an inactive call. Calls come from the whole dose curve; as a rule, active = well fitted curve in the direction sought with a large enough effect; inconclusive = small, poorly fitted or top-dose-only effect, or effect the other way; inactive = no such curve, though single readings can be large or run the other way.
% is set by controls: 0 for no effect and ±100 for the full control effect.

For the test, the target named is Cytochrome P450 1A2 (Homo sapiens) (UniProt P05177). The test can be described thus: Cytochrome panel assay with activity outcomes. The note with it: recombinant CYP, pro-luciferin dealkylation, luminescence, p450-cyp1a2; series mostly up to 57.1 µM; activity, negative = inhibition: at the top concentration.
Sequence of Cytochrome P450 1A2 (Homo sapiens) (P05177 whole entry, looked up): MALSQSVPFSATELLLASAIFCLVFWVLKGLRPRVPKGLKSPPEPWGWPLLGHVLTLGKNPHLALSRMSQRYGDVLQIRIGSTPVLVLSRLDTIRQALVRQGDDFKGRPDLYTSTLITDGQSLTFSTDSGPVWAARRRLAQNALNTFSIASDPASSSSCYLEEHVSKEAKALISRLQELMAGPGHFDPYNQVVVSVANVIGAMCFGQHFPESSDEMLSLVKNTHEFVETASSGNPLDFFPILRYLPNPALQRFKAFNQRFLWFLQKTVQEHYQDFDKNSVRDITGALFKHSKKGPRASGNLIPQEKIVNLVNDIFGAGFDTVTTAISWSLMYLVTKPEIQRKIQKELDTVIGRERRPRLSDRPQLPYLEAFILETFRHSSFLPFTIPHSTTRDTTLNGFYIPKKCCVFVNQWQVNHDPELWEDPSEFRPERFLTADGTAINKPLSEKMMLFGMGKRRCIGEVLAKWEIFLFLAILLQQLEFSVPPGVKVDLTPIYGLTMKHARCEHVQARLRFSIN
Take `CC(C)=CCC/C(C)=C/CO/N=C1/C[C@@H](O)[C@@H](O)[C@@H]2[C@@H]3C(=O)N(C[C@@H]4CCCO4)C(=O)[C@H]3CC[C@H]12`: the activity, negative = inhibition is -0.0642% [at 11.4 µM].
Still for that read-out and setting: the same measure for `O=C1C=CC(=Nc2cccc3c(N=C4C=CC(=O)O4)cccc23)O1`: -14% [at 11.4 µM].
Turning to `O=C(NNC(=O)C1CC(c2cccnc2)=NO1)Nc1cccc(F)c1` (stereo not given), the AC50 is 14.1 µM (active).
Consider `CCCCCn1c(CN2CCCCC2C)nc2c1c(=O)n(C)c(=O)n2C` (stereo not given), for which the “activity, negative = inhibition” value was -17%.
The same measure, in the same setting: with `CCOC(=O)c1sc(NC(=O)CSc2nc(C)cc(C)c2C#N)c(C#N)c1C` the figure was -28.8%.
As for `CCOC(=O)c1ccc(Nc2nc(-c3cccnc3)nc3ccccc23)cc1`, the AC50 was 6.31 µM (active).
The same measure, in the same setting: the same measure for `CC(=O)N[C@H](c1ccccc1)[C@@]1(C)C[C@@H]1[C@@H](C)C(=O)Nc1ccc2ccccc2c1`: 15.8 µM (active).
Consider `COCCNc1nc(SCc2ccccc2)nc2sc3c(c12)CCC3`, for which the AC50 is 1 µM (active).
Still for that read-out and setting: the same measure for `CCCCC#Cc1ccccc1CC(=O)Nc1ccccc1`: 2.51 µM (active).
Take `CN(C)c1ccc(-c2cncnc2NCCc2cnc[nH]2)cc1`: the AC50 was 1.26 µM (active).
On to `NS(=O)(=O)c1cc(Cl)c(Cl)c(S(N)(=O)=O)c1`, for which the “activity, negative = inhibition” value is -15.8% [at 25.6 µM].
For `CO[C@H]1COC(=O)C/C=C\[C@H](C)COC(=O)[C@@H](C)NC(=O)C/C=C\[C@@H]1C`, the activity, negative = inhibition is -2.38% [at 11.4 µM].
With `O=C(N/N=C/c1ccco1)/C(=C/c1cccc([N+](=O)[O-])c1)NC(=O)c1ccccc1`, the “activity, negative = inhibition” value was 12.9%.
The same measure, in the same setting: the same measure for `Clc1ccc2c(NCCNC3CCCCC3)ccnc2c1`: -10.2% [at 2.29 µM].
With `CCCCNCCOCCSc1ccc(Cl)cc1`, the AC50 is 12.6 µM (active).
On the same count and under the same terms, with `CC(C)C(=O)NC(=S)Nc1ccccc1C(=O)Nc1ccccc1` the figure was 6.31 µM (active).
As to `N[C@@H](CSC(=O)c1ccccc1)C(=O)O`, the activity, negative = inhibition is -14.7% [at 11.4 µM].
In the case of `Nc1cccc2cnccc12`, the AC50 was 12.6 µM (active).
With `O=c1oc2ccccc2cc1-c1csc(NN=C2CCCCC2)n1`, the AC50 was 0.891 µM (active).
On the same count and under the same terms, the same measure for `CNC(=O)CCc1nc(-c2ccc(C(C)(C)C)cc2)no1`: 6.31 µM (active).
`O=C(NCCCN1CCCCCC1)C1CC(=O)N(CCc2ccccc2)C1` (stereo not given): the “activity, negative = inhibition” value is -4.71%.
`CCCC(=O)Nc1ccc(C(=O)Nc2cc(C(F)(F)F)ccc2Cl)cc1`: the “activity, negative = inhibition” value is -21.8%.
Still for that read-out and setting: the same measure for `COc1ccc(N2CCN(C(CNC(=O)C3CCCCC3)c3cccnc3)CC2)cc1` (stereo not given): -27.8%.
In the case of `COc1ccc(O[C@H]2C=C[C@@H](c3ccccc3)O[C@H]2COC(=O)CC/C(C)=N\O[C@@H](C)CN2CCCCc3nc(C)c(C)cc32)cc1`, the “activity, negative = inhibition” value is -2.12% [at 11.4 µM].
The same measure, in the same setting: the same measure for `Cc1cccc(NC(=S)NNC(=O)CC(C)O)c1C` (stereo not given): -22.8%.
As to `Cc1noc(C)c1-c1cncnc1N1CCN(C)CC1`, the “activity, negative = inhibition” value is -14.7%.
Regarding `CCN1CCN(C(=O)C2c3cc(OC)c(OC)cc3C(=O)N3CCc4ccccc4C23)CC1` (stereo not given), the “activity, negative = inhibition” value was -26.3%.
Still for that read-out and setting: with `CC(C)=CCC/C(C)=C/CO/N=C1/C[C@@H](O)[C@@H](O)[C@@H]2[C@@H]3C(=O)N(Cc4ccc5c(c4)OCO5)C(=O)[C@H]3CC[C@H]12` the figure was -9.49% [at 11.4 µM].
The same measure, in the same setting: with `COc1cccc([C@@H]2Oc3ccc(OC)cc3C(=O)[C@H]2O)c1` the figure was 2.62% [at 11.4 µM].
For `O=c1[nH]c(=O)n([C@@H]2C[C@H](O)[C@H](CO)O2)cc1C(F)(F)F`, the activity, negative = inhibition was -3.57% [at 25.6 µM].
As to `Cc1noc(C)c1-c1ccc2ncnc(NCc3ccccc3)c2c1`, the AC50 is 3.16 µM (active).
In the case of `CC(C)=C1C(=O)C(c2ccccc2)=C2CN3C(=O)N(CCc4ccccc4)C(=O)[C@]3(Cc3ccccc3)[C@H]21`, the “activity, negative = inhibition” value is -14.9%.
Consider `CN1CCN(c2ncc3ncc(=O)n(C[C@H]4CCCO4)c3n2)CC1`, for which the AC50 was 10 µM (active).
Same read-out and setting: the same measure for `CNc1cc(-c2c(C)noc2C)ncn1`: 5.01 µM (active).
With `C=CCn1c(NCc2ccccc2)nc2ccccc21`, the AC50 was 10 µM (active).
The same measure, in the same setting: the same measure for `Cc1ccnc(NCn2nnc3ccccc32)c1`: 28.2 µM (active).
`Cc1ccc2[nH]c3c(c2c1)CN(C(=O)CN1c2ccc(F)cc2CCC1C)CC3` (stereo not given): the AC50 was 5.62 µM (active).
The same measure, in the same setting: the same measure for `O=C(c1cc(-c2cccs2)on1)N1CCN(c2ccc(F)cc2)CC1`: 2.82 µM (active).
As for `O=C1C=C(c2cccs2)CC(c2cccs2)C1n1cnc([N+](=O)[O-])c1` (stereo not given), the AC50 is 3.16 µM (active).
Regarding `NCC(=O)Nc1ccccc1`, the AC50 is 2.51 µM (active).
On to `CC(Sc1nc(-c2ccccc2)cc(C(F)(F)F)n1)C(=O)N1CCCCC1` (stereo not given), for which the AC50 was 8.91 µM (active).
With `CCN(CC)c1ccc(SS(=O)(=O)O)cc1`, the “activity, negative = inhibition” value is -20.2%.
Take `COC(=O)c1[nH]c2ccc(Br)cc2c1NC(=O)CN1CCN(C2CCCCC2)CC1`: the AC50 is 12.6 µM (active).
The same measure, in the same setting: the same measure for `O=C(c1ccccc1)N1CCSC1=S`: 14.1 µM (active); for `O=C(N/N=C/c1c[nH]c2ccc(Br)cc12)c1ccn(Cc2ccc(Cl)cc2)n1`: 3.16 µM (active).
Still for that read-out and setting: the same measure for `O=C(COC(=O)c1cccnc1Nc1cccc(C(F)(F)F)c1)NCc1ccc2c(c1)OCO2`: 3.55 µM (active); for `O=C(CCCn1c(=S)[nH]c2cc3c(cc2c1=O)OCO3)N1CCN(c2ncccn2)CC1`: 12.6 µM (active).
Turning to `O=C(CCN1C(=O)/C(=C/c2cccc(Br)c2)SC1=S)NNC(=O)c1cccnc1`, the “activity, negative = inhibition” value is -14.4%.
In the case of `COc1ccc(C(=O)N2CCCCC2)cc1S(=O)(=O)Nc1ccccc1`, the “activity, negative = inhibition” value is -28%.
With `COC(=O)C1=C(NC(=O)c2cccc(OC)c2)CCS1`, the AC50 is 3.16 µM (active).
Take `O=C(OCCCN1CCCCC1)c1ccc(O)cc1`: the “activity, negative = inhibition” value was -21.1% [at 11.4 µM].
Regarding `CCc1nnc(NC(=O)CSc2ncnc3c2cnn3-c2ccc(OC)cc2)s1`, the “activity, negative = inhibition” value is -0.31%.
Still for that read-out and setting: with `COC(=O)C/C=C\[C@@H](C)[C@@H](/C=N\O[C@@H](C)CN1CCCc2nc(C)c(C)cc21)NS(=O)(=O)c1ccc(C)cc1` the figure was -5.78% [at 11.4 µM].
Same read-out and setting: with `COc1ccc([C@H](O)c2ccccn2)cc1` the figure was -16% [at 11.4 µM]; with `C[C@H](O)C(=O)C1=Nc2c(nc(N)[nH]c2=O)NC1`, -9.29%.
Consider `Nc1ccc(S(=O)(=O)c2ccc(NC(=O)c3cccnc3)cc2)cc1`, for which the activity, negative = inhibition was -21.1% [at 2.29 µM].
In the case of `CN(C)/C(CN1CCN(C=O)CC1)=C1\N=C(c2ccccc2)OC1=O`, the AC50 is 14.1 µM (active).
As to `Cc1cc(C(C)(C)C)cc(C)c1CC1=NCCN1`, the “activity, negative = inhibition” value is 9.92%.
As for `Cc1cc(C)n2c(SCC(=O)N(C)C3CCS(=O)(=O)C3)nnc2n1` (stereo not given), the “activity, negative = inhibition” value is -4.17%.
For `O=C(O)COc1c(Cl)cc(Cl)c2cccnc12`, the activity, negative = inhibition was -1.3% [at 2.29 µM].
